This note sets out measurements from PubChem BioAssay (Tox21).

Molecules are shown by their SMILES. Records with an inconclusive call do not appear. A call without a number means that no potency is given here. Values without a mark were called inactive. Activity calls are given as the source filed them. Calls come from the whole dose curve; as a rule, active = well fitted cell-killing curve with a large enough effect in the repeat runs; inconclusive = weak or mixed curves, or effect the other way; inactive = flat fitted curve, though single readings scatter.
Potency is the fitted concentration of half-maximal effect.

A short description of this experiment: cAMP Responsive Elements (CRE) small molecule antagonists, cell-based qHTS assay: qHTS cell viability counter screen (AID 2060913). Note: nearly all actives have a fitted effect of over 40% in size. Conditions: CRE-bla HEK293T viability, CellTiter-Glo luminescence, 5 h; series mostly up to 92.4 µM. Put shortly: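 Viability of NKH477-stimulated (0.25 uM final) CRE-bla HEK293T cells is measured by CellTiter-Glo luminescence following 3 hrs compound exposure at 37 C.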
Background: In qHTS, concentration-response curves come from the screen itself.
For the compound `OCC1CCCO1` (stereo not given), the Potency entry was “inactive”.
For the compound `CC1=CCC2C(C1)C2(C)C` (stereo not given), the Potency entry is “inactive”.
Still for that read-out and setting: to `CC(C)CCCC(C)CCCC(C)CCCCC(C)CCCC(C)CCCC(C)C` (stereo not given) belongs “inactive”; to `C[C@H](O)C(=O)Nc1c(I)c(C(=O)NC(CO)CO)c(I)c(C(=O)NC(CO)CO)c1I`, “inactive”.
Same read-out and setting: to `COc1cc(O)cc(O)c1` belongs “inactive”; to `CCOC(=O)c1cc(=O)c2c(OCC(COc3cccc4oc(C(=O)OCC)cc(=O)c34)OC(=O)[C@@H](N)CCCCN)cccc2o1`, “inactive”; to `C=C(C)C(=O)OCC(C)C`, “inactive”.
Still for that read-out and setting: to `COc1cccc2c1C(=O)c1c(O)c3c(c(O)c1C2=O)C[C@@](O)(C(C)=O)C[C@@H]3O[C@H]1C[C@H](N)[C@H](O)[C@H](C)O1` belongs “inactive”.
For the compound `CCc1c(C(=O)NN2CCCCC2)nn(-c2ccc(Cl)cc2Cl)c1-c1ccc(Br)cc1`, the Potency result was “inactive”.
Take `CCN(CC)CCOC(=O)C(c1ccccc1)c1ccccc1`: the Potency entry was “inactive”.
The same measure, in the same setting: to `O=C1OC(OC(=O)c2cccnc2Nc2cccc(C(F)(F)F)c2)c2ccccc21` (stereo not given) belongs “inactive”; to `CC1(C)C2=CCCC(C)(C)[C@]23CC[C@H]1C3`, “inactive”.
For `CCCCCCCCCCCCCCO`, the Potency entry is “inactive”.
As to `O=S(=O)(O)c1ccc2cc(O)c(S(=O)(=O)O)cc2c1`, the Potency result is “inactive”.
`CC(C)(C)C1=CC(=O)C=C(C(C)(C)C)C1=O`: the Potency result is “inactive”.
Still for that read-out and setting: to `COc1ccc2cc1Oc1ccc(cc1)C[C@H]1c3c(cc4c(c3Oc3cc5c(cc3OC)CCN(C)[C@@H]5C2)OCO4)CCN1C` belongs “inactive”.
Regarding `C=CCN1CCc2nc(N)sc2CC1`, the Potency entry is “inactive”.
The same measure, in the same setting: to `CCCCCCCC/C=C\CCCCCCCC(=O)OC` belongs “inactive”; to `Nc1ccc(N)c2c1C(=O)c1ccccc1C2=O`, “inactive”.
Turning to `CCCCc1nc2cccnc2n1Cc1ccc(-c2ccccc2-c2nnn[nH]2)cc1`, the Potency entry was “inactive”.
With `C=CC[N+](C)(C)CC=C`, the Potency result is “inactive”.
For the compound `O=C(OCC(COC(=O)c1ccccc1)(COC(=O)c1ccccc1)COC(=O)c1ccccc1)c1ccccc1`, the Potency entry was “inactive”.
`CC[N+](CC)(CC)CCOc1ccc(/C=C/c2ccccc2)cc1`: the Potency result is “inactive”.
For `CCN1CCC[C@H]1CNC(=O)c1cc(S(N)(=O)=O)ccc1OC`, the Potency result was “inactive”.
With `CC(C)(C)NC(=O)[C@@H]1C[C@@H]2CCCC[C@@H]2CN1C[C@@H](O)[C@H](Cc1ccccc1)NC(=O)[C@H](CC(N)=O)NC(=O)c1ccc2ccccc2n1`, the Potency is 61.9 µM (active).
For the compound `CC(=O)Oc1cccc(O)c1`, the Potency entry was “inactive”.
`CCCC(CC)CCCCCCCN` (stereo not given): the Potency result was “inactive”.
Take `c1ccncc1`: the Potency entry was “inactive”.
For the compound `NC(=O)[C@@H]1CSSCCC(=O)N[C@@H](CCCCN=C(N)N)C(=O)NCC(=O)N[C@@H](CC(=O)O)C(=O)N[C@@H](Cc2c[nH]c3ccccc23)C(=O)N2CCC[C@H]2C(=O)N1`, the Potency result was “inactive”.
As for `Nc1cccc2c(N)cccc12`, the Potency entry is “inactive”.
In the case of `COCCC(=O)OC`, the Potency entry was “inactive”.
The same measure, in the same setting: the result for `CC(C)(O)c1ccccc1CC[C@@H](SCC1(CC(=O)O)CC1)c1cccc(/C=C/c2ccc3ccc(Cl)cc3n2)c1` reads “inactive”; that for `CC(CCc1ccccc1)NCC(O)c1ccc(O)c(C(N)=O)c1` (stereo not given), “inactive”; that for `CCN1CN(CC)CN(CC)C1`, “inactive”.
For `C1CCCCCCCCCCC1`, the viability change, negative = cytotoxic was 3.07% [at 18.9 µM].
Turning to `Cc1ccc(C(C)C)c(O)c1`, the Potency entry was “inactive”.
As for `CCCCC(CC)CN` (stereo not given), the Potency entry is “inactive”.
As for `CC(C(=O)O)c1ccc(CC2CCCC2=O)cc1` (stereo not given), the Potency result is “inactive”.
Turning to `O=C1Cc2cc(CCN3CCN(c4nsc5ccccc45)CC3)c(Cl)cc2N1`, the Potency entry was “inactive”.
Still for that read-out and setting: the result for `CO[Si](C)(OC)OC` reads “inactive”.
